# Data from the supplement of paper PMC8975748.
# Where a name gives a salt, the structure may show the parent alone.
# Tested on: Saccharomyces cerevisiae BY4741 SeMeCo community
# Assay: z-score of subpopulation abundance vs DMSO median, subpopulation auxotrophic for HLM; higher = larger share of this subpopulation than in DMSO controls
# Conditions: 10 µM; 24 h; SM minimal medium; subpopulation (auxotrophy): HLM
# Method: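 Fluorescent four-plasmid SeMeCo (self-establishing metabolically cooperating S. cerevisiae BY4741 community; plasmids pH-mRuby2, pL-mWasabi, pU-eCFP, pM-TagRFP657) was grown 24 h in minimal SM medium with each Selleck FDA-approved drug at 10 µM in 384-well plates. Cells were fixed and imaged by high-content confocal microscopy. For each auxotrophic subpopulation (and the prototroph), a z-score gives the deviation from the DMSO vehicle-control population median.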
row,SMILES,z-score of subpopulation abundance
1,CCC1=C[C@H]2CN3CCc4c([nH]c5ccccc45)[C@](C(=O)OC)(C2)[C@H]13 [Catharanthine],-0.68
2,C#C[C@]1(O)C=C[C@H]2[C@@H]3CCC4=CC(=O)CC[C@@H]4[C@H]3CC[C@@]21CC [Gestodene],-0.9
3,CC(=O)OCC1=C(C(=O)O)N2C(=O)C(N)C2SC1 (centres undefined) [7-Aminocephalosporanic acid],-0.1
4,COc1cc2c(cc1OC)C1CC(=O)C(CC(C)C)CN1CC2 (centres undefined) [Tetrabenazine (Xenazine)],3.78
5,COC(=O)C1=CCCN(C)C1 [Arecoline HBr],0.28
6,N#Cc1nn(-c2c(Cl)cc(C(F)(F)F)cc2Cl)c(N)c1[S+]([O-])C(F)(F)F (centres undefined) [Fipronil],0
7,CN[C@@H]1[C@@H](O)[C@@H](O[C@@H]2[C@@H](O)[C@H](O[C@H]3O[C@H]([C@@H](C)O)[C@@H](O)[C@H](O)[C@H]3N)[C@@H](N)C[C@H]2N)OC[C@]1(C)O [Geneticin (G418 Sulfate)],-0.13
8,CC[C@@]1(O)C(=O)OCc2c1cc1n(c2=O)Cc2cc3ccccc3nc2-1 [Camptothecin],-0.76
9,C=C[C@H]1CN2CC[C@H]1C[C@H]2[C@H](O)c1ccnc2ccccc12 [Cinchonidine],-0.4
10,Oc1cccc2cccnc12 [8-Hydroxyquinoline],-0.08
11,Cc1cc(O)ccc1Cl [Chlorocresol],-0.58
12,CN1C(=O)COc2c(C(=O)NC3CN4CCC3CC4)cc(Cl)cc21 (centres undefined) [Azasetron HCl],1.29
13,O=C(O[C@H]1C[N+]2(CCCOc3ccccc3)CCC1CC2)C(O)(c1cccs1)c1cccs1 [Aclidinium Bromide],-0.51
14,CCCN1C[C@H](CSC)C[C@@H]2c3cccc4[nH]cc(c34)C[C@H]21 [Pergolide Mesylate],-0.43
15,O=c1[nH]c2ccccc2n1CCCN1CCC(n2c(=O)[nH]c3cc(Cl)ccc32)CC1 [Domperidone],1.97
16,CN(C)[C@@H]1C(=O)C(C(N)=O)=C(O)[C@@]2(O)C(=O)C3=C(O)c4c(O)cccc4[C@@](C)(O)[C@H]3[C@H](O)[C@@H]12 [Oxytetracycline (Terramycin)],2.78
17,CN(C)C(=O)Oc1cccc([N+](C)(C)C)c1 [Neostigmine Bromide],-0.52

row,SMILES,z-score of subpopulation abundance
1,NC(=O)CN1CCCC1=O [Piracetam],1.38
2,CCOC(=O)Nc1ccc(NCc2ccc(F)cc2)cc1N [Retigabine 2HCl],-0.02
3,CCN(C)C(=O)Oc1cccc([C@H](C)N(C)C)c1 [Rivastigmine],-0.03
4,CC[C@@H](C(N)=O)N1CCCC1=O [Levetiracetam],0.21
5,O=c1cccc2n1C[C@@H]1CNC[C@H]2C1 [Cytisine],-0.15
6,C[N+]1(C)[C@@H]2C[C@@H](OC(=O)[C@H](CO)c3ccccc3)C[C@H]1[C@@H]1O[C@@H]12 [Methscopolamine],0.13
7,CN(C)[C@@H]1C(=O)C(C(N)=O)=C(O)[C@@]2(O)C(=O)C3=C(O)c4c(O)cccc4[C@@](C)(O)[C@H]3C[C@@H]12 [Tetracycline HCl],-0.42
8,CCOC(=O)Nc1ccc(NCc2ccc(F)cc2)cc1N [Retigabine],0.18
9,N[C@@H]1C[C@H]1c1ccccc1 [Tranylcypromine (2-PCPA) HCl],0.39
10,CN1c2ccccc2C(NCCCCCCC(=O)O)c2ccc(Cl)cc2S1(=O)=O (centres undefined) [Tianeptine sodium],-0.48
11,NCCc1c[nH]c2ccc(O)cc12 [Serotonin HCl],-0.77
12,C[CH2][Hg][S]c1ccccc1C(=O)[O-].[Na+] [Thimerosal],131
13,O=C(O[C@H]1C[C@H]2CC[C@@H](C1)[N+]21CCCC1)C(O)(c1ccccc1)c1ccccc1 [Trospium chloride],0.01
14,CN1[C@@H]2CC[C@H]1C[C@@H](OC(=O)C(CO)c1ccccc1)C2 (some centres undefined) [Atropine sulfate monohydrate],-0.94
15,CN1[C@@H]2CC[C@H]1C[C@@H](OC(=O)[C@H](CO)c1ccccc1)C2 [Hyoscyamine],0.11
16,Nc1ccncc1 [4-Aminopyridine],-0.2
17,COc1ccc2c(c1)[C@]13CCCC[C@@H]1[C@H](C2)N(C)CC3 [Dextromethorphan hydrobromide hydrate],0.03
